Screens (PubChem)
Only some compounds are listed: those with a hit (about 3.4% of all), similar ones and a draw of the others.
COUP-TFII inh = NR2F2 transcriptional activity inhibitors, primary screen, cell-based, luciferase reporter, HEK293T, luminescence; HEK293T NGFI-A luciferase reporter; actives 0.7% (n = 370,000); COUP transcription factor 2 (Homo sapiens), P24468; inhibition, % at 8.6 µM;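 active = inhibition above a per-plate cutoff, mean inhibition of test wells between control levels plus 3 SD, cut at about 38% in these data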;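 note: cells cotransfected with COUP-TFII expression vector driving the NGFI-A reporter; 0% = median of COUP-TF2 test wells and 100% = reporter-only cells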
GAA850 FXN act = FXN promoter activators, primary screen, cell-based, luciferase luminescence, HEK293 lucGAA850; actives 0.56% (n = 360,000); HEK293 lucGAA850 FXN promoter luciferase reporter, 24 h; percent of 10 µM SAHA response; activation, % at 6 µM;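 active = activation above the average of all compounds screened plus 3 SD, cutoff fixed separately per campaign, cut at about 7.5% in these data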;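 note: 0% = DMSO wells and 100% = 10 µM SAHA wells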
SMARCA2 act = SMARCA2 (BRM) function activators, primary screen, cell-based, luminescence, high throughput; activation, % at 9.1 µM; actives 1% (n = 370,000); MG213 cells, MMTV-luciferase reporter, dexamethasone, overnight; AID 652017, 2013; in the data active = activation above about 7.8%;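 note: 0% = vehicle wells and 100% = reference activator wells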
GalR3 antag = GalR3 antagonists in HEK293 cells, primary screen, cell-based, fluorescence readout; HEK293 GalR3-CNG cAMP membrane potential fluorescence; galR3 body fused to GalR1 C-terminus; Galanin receptor type 3 (Homo sapiens), O60755; inhibition, % at 3 µM; actives 0.44% (n = 360,000);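 active = inhibition above the screen-wide average plus 3 SD, cut at about 13% in these data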;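 note: forskolin and galanin both at EC90 stimulate the cells; cAMP rise reported by CNG channel membrane potential dye signal; 0% = forskolin plus galanin with DMSO and 100% = forskolin alone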
Target sequence (O60755 1-299 limits assumed): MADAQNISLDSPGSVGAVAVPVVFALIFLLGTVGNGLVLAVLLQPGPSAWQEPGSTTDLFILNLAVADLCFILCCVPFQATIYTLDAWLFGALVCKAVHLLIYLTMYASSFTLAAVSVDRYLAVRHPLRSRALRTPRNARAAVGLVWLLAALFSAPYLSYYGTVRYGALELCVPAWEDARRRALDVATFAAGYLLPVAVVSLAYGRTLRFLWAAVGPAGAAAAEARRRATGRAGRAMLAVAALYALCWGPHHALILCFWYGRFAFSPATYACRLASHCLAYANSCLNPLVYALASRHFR
Gli-Sufu antag = Gli-Sufu pathway antagonists, primary screen, luciferase luminescence, Sufu-KO-LIGHT cells, uHTS | Sufu-KO-LIGHT fibroblasts, Gli luciferase reporter luminescence | inhibition, % at 5 µM | actives 0.74% (n = 340,000) | AID 588413, 2011;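 active = inhibition above about 55%, limit read from the data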;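 note: 0% = DMSO-treated cells and 100% = wells with medium but no cells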
H9c2 protect = cardioprotection against H2O2-induced cell death, primary screen, uHTS, H9c2 cells, ATPLite luminescence. H9c2 cardiomyocytes, H2O2 injury protection, 2 h. protection from H2O2 cell death, % at 20 µM. actives 0.63% (n = 360,000);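 active = compounds giving at least 50% protection of heart cells from peroxide-induced death in the single-dose screen, raw or plate-pattern-corrected value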;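 note: 0% = DMSO wells with peroxide and 100% = DMSO wells without peroxide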
VP16 Luc counter = Gal4-VP16 luciferase reporter inhibitors, counter-screen for COUP-TFII antagonist project, cell-based, luminescence, HEK293. AID 687007, 2013. inhibition, % at 8.5 µM. shares compounds with COUP-TFII inh. actives 25% (n = 2,500); in the data active = inhibition above about 13%
COUP-TFII conf = NR2F2 transcriptional activity inhibitors, confirmation, cell-based, luciferase reporter, HEK293, triplicate; shares compounds with COUP-TFII inh; HEK293 NGFI-A luciferase reporter, luminescence; inhibition, % at 8.5 µM; actives 45% (n = 2,500); AID 687008, 2013;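 active = mean inhibition over three repeats above a set limit taken from the earlier primary screen, cut at about 38% in these data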;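 note: 100% = cells given the luciferase reporter alone without the COUP-TF2 vector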
Starred values were filed as active, the others as inactive; · = not tested or not shown.

SMILES | COUP-TFII inh | GAA850 FXN act | SMARCA2 act | GalR3 antag | Gli-Sufu antag | H9c2 protect | VP16 Luc counter | COUP-TFII conf
O=C(NCCCn1ccnc1)C(Cl)(Cl)Cl | 6.4 | 1.6 | 0.9 | -2.5 | 23.9 | 7.0 | · | ·
CCCCN=C[C@]12CCC(O)CC1(O)CCC1[C@@H]2CC[C@]2(C)[C@H](C3C=CC(=O)O3)CCC12O (stereo partly drawn) | 62.6* | -13.3 | -10.6 | 8.4 | 0.6 | 9.5 | 38.7* | 68.7*
C(CCc1nn[nH]n1)CCc1nn[nH]n1 | -11.2 | 3.6 | -2.0 | -0.2 | -3.3 | 3.1 | · | ·
O=c1[nH]c2ccccc2n1C1CCN(C(c2cccs2)c2nnnn2-c2ccc3c(c2)OCCO3)CC1 (stereo not drawn) | 21.5 | · | -0.5 | -5.4 | · | 36.2 | · | ·
O=C(C(=O)N1CCOCC1)c1cn(CCCOc2ccccc2)c2ccccc12 | 4.0 | -1.4 | -1.9 | -4.8 | -11.4 | 3.3 | · | ·
O=c1[nH]c(O)c(N=Nc2ccc3c(c2)OCCO3)c(=O)[nH]1 | 81.7* | -14.1 | -7.5 | -2.1 | 29.9 | -14.4 | -5.6 | 64.2*
C[C@]12CC[C@H]3[C@@H](CC[C@]4(O)C[C@@H](O)CC[C@]34C=O)[C@@]1(O)CC[C@@H]2C1=CC(=O)OC1 | 77.6* | -13.5 | -11.7 | 15.0* | -0.3 | 19.5 | 32.9* | 67.2*
CC(C)(C)n1nnnc1C1CN=C(c2ccccc2)c2ccccc2N1 (stereo not drawn) | -3.3 | · | -0.5 | · | · | · | · | ·
COc1cccc(C(c2nnnn2-c2ccc3c(c2)OCCO3)N2CCC(n3c(=O)[nH]c4ccccc43)CC2)c1OC (stereo not drawn) | 40.0* | · | -4.4 | 1.1 | · | 37.4 | -2.4 | 7.5
CC12CCC3C(CCC4(O)CC(O)CCC34C=NO)C1(O)CCC2C1=COC(=O)C1 (stereo not drawn) | 80.8* | -14.4 | -9.8 | 23.1* | 8.4 | -2.0 | 43.2* | 68.9*
O=C1Nc2ccccc2C(c2ccccc2)=NC1O (stereo not drawn) | -20.8 | -1.9 | 1.7 | -7.8 | 0.2 | 1.4 | · | ·
C[C@]12CCC3C(CCC4=CC(O)CC[C@@]43/C=N/O)C1(O)CCC2C1=CC(=O)OC1 (stereo partly drawn) | 74.7* | -13.7 | -7.4 | 15.2* | -2.4 | -2.7 | 37.4* | 67.6*
